Data published in PubChem BioAssay (EPA / NIEHS).
Results filed as inconclusive are left out. Some compounds were tested as several samples or in several runs, with calls that do not always agree. Activity calls are given as the source filed them. Rule for the calls: active = hit-call score of the fitted dose curve at least 0.9, where 1 is the maximum; inconclusive = response in the unintended direction; inactive = score below 0.9.

Target: Peroxisome proliferator-activated receptor gamma (Homo sapiens) (UniProt P37231)
Assay: NVS_NR_hPPARg: NovaScreen (NVS) Nuclear Receptor Binding Assay for human Peroxisome Proliferator-activated Receptor gamma (PPARg) (AID 2283370)
Description: NVS_NR_hPPARg is a biochemical, single-readout assay that uses extracted gene-proteins in a cell-free assay. Measurements were taken 2 hours after chemical dosing in a 384-well plate.NVS_NR_hPPARg is one of one assay component(s) measured or calculated from the NVS_NR_hPPARg assay. It is designed to make measurements of fluorescent polarization, a form of binding reporter, as detected with fluorescence polarization signals by Fluorescence Polarization technology.Data from the assay component NVS_NR_hPPARg was analyzed into 1 assay endpoint. This assay endpoint, NVS_NR_hPPARg, was analyzed in the positive analysis fitting direction relative to DMSO as the negative control and baseline of activity. Using a type of binding reporter, loss-of-signal activity can be used to understand changes in the binding as they relate to the gene PPARG. Furthermore, this assay endpoint can be referred to as a primary readout, because the performed assay has only produced 1 assay endpoint. To generalize the intended target to other relatable targets, this assay endpoint is annotated to the nuclear receptor intended target family, where the subfamily is non-steroidal.
Binding assays used specific radioligands (tritiated, iodinated) with non-radioactive competitive displacement ligands in agonist or antagonist protocols (as indicated) and various reference compounds and inhibitors to titrate specific binding to receptors and transporters. Most enzyme assays (CYPs, kinases, phosphatases, proteases, HDACs) used recombinant protein and specific substrates (fluorescence mostly, some colorimetric and radioactive) and inhibitors, followed by a biochemical separation of substrate and product. All assays for the biochemical HTS were initially run in duplicate at a single concentration (10 uM for CYP450 assays and 25 uM for all others). […] Each assay was run with positive and negative controls, and concurrent controls on every plate. The follow-up (secondary) screen tested active chemical-pairs in concentration series, as well as a few additional assays not tested in the primary screen, some selected negative inactives, and several cases re-run in the concentration series for confirmatory purposes.

Peroxisome proliferator-activated receptor gamma (Homo sapiens), sequence (P37231 whole entry, looked up): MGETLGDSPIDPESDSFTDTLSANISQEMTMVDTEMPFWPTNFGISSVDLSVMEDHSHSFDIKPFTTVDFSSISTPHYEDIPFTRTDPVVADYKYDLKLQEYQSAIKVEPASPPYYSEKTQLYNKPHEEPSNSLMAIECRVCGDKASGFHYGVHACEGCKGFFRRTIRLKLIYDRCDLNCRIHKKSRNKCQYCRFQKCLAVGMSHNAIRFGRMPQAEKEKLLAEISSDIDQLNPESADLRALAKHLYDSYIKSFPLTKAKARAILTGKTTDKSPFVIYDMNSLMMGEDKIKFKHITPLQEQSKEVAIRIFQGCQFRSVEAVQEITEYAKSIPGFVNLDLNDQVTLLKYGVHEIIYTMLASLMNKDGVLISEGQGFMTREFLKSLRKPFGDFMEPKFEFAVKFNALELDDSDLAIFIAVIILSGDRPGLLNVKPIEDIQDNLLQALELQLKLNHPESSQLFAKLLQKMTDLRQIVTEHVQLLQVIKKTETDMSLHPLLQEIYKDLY

Compound	AC50	outcome
CC(C)C[C@H](NC(=O)OCC1c2ccccc2-c2ccccc21)C(=O)O	46.6 µM (active)	–
CCC(=O)O[C@@H]1C[C@H]2CC[C@]1(C)C2(C)C	–	inactive
CCOc1ccc(N=Nc2ccc(C=Cc3ccc(N=Nc4ccc(OCC)cc4)cc3S(=O)(=O)O)c(S(=O)(=O)O)c2)cc1	–	inactive
C1=CC2C3C=CC(C3)C2C1 (stereo not given)	2.39 µM (active)	–
Oc1ccc2cc(SSc3ccc4cc(O)ccc4c3)ccc2c1	–	inactive
CCCCCCCCc1ccc(S(=O)(=O)O)cc1	4.22 µM (active)	inactive
Nc1ccc2cc(S(=O)(=O)O)cc(O)c2c1N=Nc1ccccc1C(F)(F)F	2.32 µM (active)	–
C=C1CC[C@H](O)C/C1=C/C=C1\CCC[C@]2(C)[C@@H]([C@H](C)/C=C/[C@H](C)C(C)C)CC[C@@H]12	–	inactive
C=C[Si]1(C)O[Si](C)(C=C)O[Si](C)(C=C)O[Si](C)(C=C)O1 (stereo not given)	–	inactive
O=C(Nc1ccc2c(O)c(N=Nc3ccc(N=Nc4ccc(S(=O)(=O)O)cc4)cc3)c(S(=O)(=O)O)cc2c1)c1ccccc1	–	inactive
CCc1cc(Cc2cc(CC)cc(C(C)(C)C)c2O)c(O)c(C(C)(C)C)c1	–	inactive
CC(C)NCC(O)COc1ccc(CC(N)=O)cc1 (stereo not given)	–	inactive
CCCC(=O)OC(C)(C)Cc1ccccc1	13.4 µM (active)	–
CSCCC=O	–	inactive
Cc1ccc(S(=O)(=O)Oc2ccc(N=Nc3ccc(-c4ccc(N=Nc5c(O)ccc6cc(S(=O)(=O)O)cc(S(=O)(=O)O)c56)c(C)c4)cc3C)cc2)cc1	–	inactive
O=CCc1ccccc1	–	inactive
COc1ccccc1N=Nc1c(S(=O)(=O)O)cc2cc(S(=O)(=O)O)cc(NC(C)=O)c2c1O	–	inactive
CN(C)c1cccc(O)c1	–	inactive
C=CC(C)(O)CCC=C(C)C (stereo not given)	–	inactive
CCCCCCCCCCCC(=O)OCC(O)CO (stereo not given)	–	inactive
C=C1C[C@]23C[C@@]1(O)CC[C@H]2[C@@]12C=C[C@H](O)[C@@](C)(C(=O)O1)[C@H]2[C@@H]3C(=O)O	–	inactive
COc1ccc(N=Nc2cc(C)c(N=Nc3ccc(S(=O)(=O)O)cc3)cc2OC)cc1	–	inactive
CCc1cc(C(C)(C)C)c(O)c(C(C)(C)C)c1	–	inactive
CC(C)CCCCCCCCCCCCCCC(=O)O	–	inactive
CC(=O)O[C@H]1C[C@@H]2CC[C@@]1(C)C2(C)C	–	inactive
CCOC(=O)c1ccc(N)cc1	41.6 µM (active)	–
C[C@H]1O[C@@H](O[C@H]2[C@@H](O)C[C@H](O[C@H]3[C@@H](O)C[C@H](O[C@H]4CC[C@@]5(C)[C@H](CC[C@@H]6[C@@H]5C[C@@H](O)[C@]5(C)[C@@H](C7=CC(=O)OC7)CC[C@]65O)C4)O[C@@H]3C)O[C@@H]2C)C[C@H](O)[C@@H]1O	–	inactive
Nc1ccccc1[N+](=O)[O-]	–	inactive
CCCCCCC(C)(C)S	–	inactive
